Molecules are shown by their SMILES. Out of some 290,000 compounds screened, about 1,800 (0.62%) were called active. This excerpt belongs to a sample that is enriched for actives. Values without a mark were called inactive. Cut-off read from the data, not from the text of the source: active = inhibition above about 50%; inactive = the rest.

As a reminder, the inhibition is the drop in the measured response relative to a control, in per cent.

This assay is described as follows: NOD2 signaling inhibitors, cell-based, luminescence, uHTS, HEK293 (AID 1566). The following applies: HEK293 NOD2/NF-kB luciferase reporter, at 4 µM, active compounds read high.
`CC(C)c1ccc(C(C)NCCS(=O)(=O)c2ccc(Cl)cc2)cc1` (stereo unspecified): the inhibition was 14.9%.

Take `CC(C)CNC(=O)c1cccc(C(=O)NCC(C)C)c1`: the inhibition was 7.3%.

Take `Cc1cccc(-n2ncc3c(N(C)C4CCCCC4)ncnc32)c1`: the inhibition is 72.3% (active).

Take `Cc1nc(SCc2cccc(C(=O)O)c2)nc2c1CCCC2`: the inhibition was 11%.

Regarding `CC(=O)c1sc(NC(=O)C2(F)C(F)(F)C(F)(F)C(F)(F)C(F)(F)C2(F)F)nc1C`, the inhibition was 55.2% (active).

Take `C/C(=C\C#N)n1nc(C)cc1N`: the inhibition is 16.8%.

As to `O=C(/C=C/c1cn(-c2ccccc2)nc1-c1cccnc1)N1CCCC1`, the inhibition is 50.2% (active).

As to `CCOC(=O)c1ccc(Nc2nc(N3CCOCC3)nc(N3CCOCC3)n2)cc1`, the inhibition is -7.2%.

For the molecule `Cc1ccc(Cn2c(=O)c3ccccc3n3c(SCC(=O)N4CCCCC4C)nnc23)cc1` (stereo unspecified), the inhibition is 8.3%.

With `Cc1nn(-c2cc(N3CCCCC3)ccc2[N+](=O)[O-])c(=O)c2ccccc12`, the inhibition was -6.2%.

Consider `CCC(C)c1cc(S(=O)(=O)N2CCOCC2)ccc1OC` (stereo unspecified), for which the inhibition was -10.6%.

Turning to `COc1ccc(C)cc1NS(=O)(=O)c1ccc(-c2cnc(C3CC3)o2)cc1`, the inhibition was 27.1%.

As to `Cc1cc2ncc(C(=O)Nc3ccsc3C(=O)O)c(C)n2n1`, the inhibition was 20.1%.

As to `Cc1cc(C(=O)COC(=O)C2CC2)c(C)n1-c1ccc(F)cc1`, the inhibition was 60.3% (active).

`Cc1cc(OCC(=O)NCCc2ccc(S(N)(=O)=O)cc2)c2c(C)c(C)c(=O)oc2c1`: the inhibition is 8.3%.

In the case of `O=C(Nc1cc(Cl)ccc1O)c1cc2n(n1)C(C(F)(F)F)CC(c1ccc3c(c1)OCO3)N2` (stereo unspecified), the inhibition was 53.1% (active).

For `Cc1[nH]n(-c2cccc(Cl)c2)c(=O)c1-c1ccccc1`, the inhibition was 17.3%.

Take `Cc1ncc(CO)c(/C=N/Nc2ccc(C(F)(F)F)cn2)c1O`: the inhibition was 59.1% (active).

`Cc1ccc2c(c1)sc(-c1ccc(N(C)C)cc1)[n+]2C`: the inhibition was 51% (active).

`Cc1ccccc1C(=O)N1CCN(C(c2ccccc2)c2ccccc2)CC1`: the inhibition is 46.9%.

`COc1cc(NS(=O)(=O)c2ccc(N/C=C(\C=O)c3nc4ccccc4o3)cc2)nc(OC)n1`: the inhibition was 11%.

Regarding `COc1cccc(NC(=O)NC2CCCCC2C)c1` (stereo unspecified), the inhibition is 0.4%.

For the molecule `Cc1ccc(C)c(C(=O)CN2C(=O)c3ccccc3S2(=O)=O)c1`, the inhibition is -15%.

Turning to `COc1ccc(NC(=O)c2cc([N+](=O)[O-])ccc2O)cc1`, the inhibition is 70.6% (active).

In the case of `O=C(Nc1ccc2snnc2c1)N1CCCCC1`, the inhibition was 3.3%.

As for `CCOc1ccc(-c2nc3n(c(=O)c2C#N)CCS3)cc1`, the inhibition is -0.8%.

As to `Nc1cc(=O)[nH]c(SCc2ccc(Cl)cc2Cl)n1`, the inhibition is 58.1% (active).

Consider `O=C(CCCOc1ccc(Cl)cc1Cl)Nc1ccccn1`, for which the inhibition was -183%.

For `CCc1oc2ccccc2c1C(=O)c1cc(Br)c(O)c(Br)c1`, the inhibition is 51.8% (active).

Consider `O=C(/C=C/c1ccccc1)NC(=S)NNC(=O)c1cnccn1`, for which the inhibition was 20.5%.

In the case of `CN=c1scc(-c2cccs2)n1/N=C/c1ccc(O)c(O)c1O`, the inhibition was -25.9%.

Turning to `O=C(CCC(=O)N1CCc2ccccc21)Nc1ccccc1`, the inhibition was 12.5%.

For `CC(C)(C)OC(=O)C(C)(C)O/N=C(\C(=O)O)c1csc(N)n1`, the inhibition is 12.5%.

For `Oc1ccc(N=Nc2ccc3c(c2)OCCO3)c(O)c1`, the inhibition is -142%.

Take `CCN1C(=O)/C(=C\c2ccc(-c3cccc(C(=O)OC)c3)o2)SC1=Nc1ccc(C(=O)O)cc1`: the inhibition is 4.2%.

In the case of `Cc1ccc(C(=O)OCC(=O)c2cc(C)n(CC3CCCO3)c2C)cc1` (stereo unspecified), the inhibition is 18.2%.

`Cc1cccc(C(=O)c2cn[nH]c2-c2ccccc2O)c1`: the inhibition is -3.8%.

As for `COc1ccc(CCNc2oc(Cc3ccccc3)nc2C#N)cc1OC`, the inhibition is 36.6%.

As to `COc1ccc(/C=N/NC(=O)c2ccoc2C)cc1COc1ccc(Cl)cc1`, the inhibition was -42%.

Take `CC(C)NC(=O)NC(=O)COC(=O)C1(C)CC1(Cl)Cl` (stereo unspecified): the inhibition was -8.2%.

Take `O=C(Nc1ccccc1)c1cccc(N2C(=O)C3C4C=CC(C5CC45)C3C2=O)c1` (stereo unspecified): the inhibition is 31.7%.

As for `O=C(Nc1cccc(C(F)(F)F)c1)C1CCN(S(=O)(=O)c2ccc(N3CCCC3=O)cc2)CC1`, the inhibition was 34.8%.

On to `Cc1ccccc1NC(=O)C(C)Sc1nnc(-c2ccncc2)n1CC1CCCO1` (stereo unspecified), for which the inhibition is -16.6%.

Turning to `COc1cc2c(cc1OC)C(COc1ccc([N+](=O)[O-])cc1)N(C(C)=O)CC2` (stereo unspecified), the inhibition is 60.6% (active).

In the case of `O=C(CCn1cccc1)NCc1ccc(Cl)cc1`, the inhibition is 5.1%.

Take `Cc1cccc(-n2ncc3c2CCCC3NC(=O)C2CCOCC2)c1C` (stereo unspecified): the inhibition is 41.8%.

Consider `COc1ccccc1NC(=O)CSc1n[nH]c(-c2cccnc2)n1`, for which the inhibition was 8.6%.

On to `Cc1ccc(S(=O)(=O)NCc2ccc(C(=O)N3CCCC3)cc2)cc1`, for which the inhibition is -3.3%.

For the molecule `Cc1nc2cc(-c3ccccc3)sc2c(=O)n1N`, the inhibition was 54.8% (active).

In the case of `COc1ccc(NC(=O)c2cc([N+](=O)[O-])ccc2N2CCCC2)cc1`, the inhibition is 7.4%.

`COc1ccc(NC(C)=O)cc1NC(=O)c1ccc2ccccc2c1`: the inhibition was -14.6%.

As to `O=C(c1ccc(Cl)c([N+](=O)[O-])c1)N1CCCc2ccccc21`, the inhibition is -7.5%.

As for `COc1ccc(OC)c(NC(=O)c2cc3n(n2)C(C(F)(F)F)CC(c2ccc4c(c2)OCO4)N3)c1` (stereo unspecified), the inhibition was 35.2%.

On to `O=C(O)c1ccc(-n2cc(-c3cc4ccccc4oc3=O)[nH]c2=S)cc1`, for which the inhibition was 27.5%.

As to `CC(C)CNC(=O)CSc1nc2scc(-c3ccccc3)c2c(=O)[nH]1`, the inhibition was 37.7%.

`CN1CCN(C(=O)/C=C/c2c(F)cccc2Cl)CC1`: the inhibition is 9.9%.

As for `O=C(c1cc2ccccc2oc1=O)N1CCCCCCC1`, the inhibition was 9.4%.

Take `COc1ccc(N2CC(C(=O)N3CCN(c4ccccc4OC)CC3)CC2=O)cc1` (stereo unspecified): the inhibition was 12.7%.

As for `CNC(=O)NNC(=O)c1csc(-c2ccc(C(F)(F)F)cc2Cl)n1`, the inhibition is 14.2%.

Turning to `CC1(C)CC(=O)C=C(N2CCN(C3=CC(=O)CC(C)(C)C3)CC2)C1`, the inhibition was -10.7%.

Regarding `O=C(NCCc1ccccn1)c1ccc(OC2CCN(Cc3ccccn3)CC2)cc1`, the inhibition is 6.5%.

`O=C(Nc1ccc(N2CCCCC2)cc1)c1cccnc1Cl`: the inhibition was -2.2%.

Consider `CC(C)(C)c1ccc(C(=O)NNC(=O)c2cccc(-n3cnnn3)c2)cc1`, for which the inhibition was 13.7%.

In the case of `COC(=O)c1sc(S(=O)(=O)N2CCC(C(=O)O)CC2)c(C(=O)OC)c1C`, the inhibition was -0.8%.

Regarding `Fc1cccc(NC(=S)NCCc2ccccc2)c1`, the inhibition is 10%.

Take `Cc1ccc(CCNC(=O)c2cc(-c3ccncc3)nc3ccc(S(=O)(=O)N4CCOCC4)cc23)cc1`: the inhibition was -13.8%.

Consider `Cc1nc2nc(SCc3ccc([N+](=O)[O-])cc3)[nH]c2cc1Br`, for which the inhibition was -1%.

For the molecule `OC(c1cccc(Cl)c1)c1nccc2ccccc12` (stereo unspecified), the inhibition was 2.5%.

For the molecule `CCOc1ccc(NC(=O)Nc2ccon2)cc1`, the inhibition is -25.3%.

Regarding `Cc1ccc(NC(=O)Cc2ccccc2)c(C)c1`, the inhibition is -14.9%.

With `Cc1ccc2nc(NC(=O)c3ccccc3F)sc2c1`, the inhibition was -152%.

As for `c1ccc(COCCC2CO2)cc1` (stereo unspecified), the inhibition is -8.4%.

For the molecule `O=C(NC(O)C(=O)c1ccccc1)c1cccs1` (stereo unspecified), the inhibition was 10%.

For `COc1ccc(OC)c(NC(=O)C2CC(=O)N(c3ccccc3)C2)c1` (stereo unspecified), the inhibition was -11.1%.

As for `O=C(c1ccc(S(=O)(=O)Cc2ccccc2F)c([N+](=O)[O-])c1)N1CCCCCC1`, the inhibition is 22.6%.

Regarding `COCCCNC(=O)C1CC(=O)OC1c1ccc(OC)c(OC)c1` (stereo unspecified), the inhibition was -13%.

As for `COc1ccccc1/C=N/NC(=O)c1sc(C)nc1C`, the inhibition was 6.4%.

As for `Cc1csc2c(N3CCN(C(=O)Nc4ccc(OC(F)(F)F)cc4)CC3)ncnc12`, the inhibition is 10.4%.

With `COCCNC(=O)c1cc2cc3ccc(OC)cc3nc2o1`, the inhibition was 11.5%.

For the molecule `O=C(O)CCC(=O)N1N=C(c2ccco2)CC1c1cccs1` (stereo unspecified), the inhibition is 12.1%.

For the molecule `Cc1ccc(C(=O)N2CCCC(Nc3ccc(C)c(C)c3)C2)c(=O)[nH]1` (stereo unspecified), the inhibition was 9.6%.

Turning to `O=C(NC(=S)Nc1nc2c(s1)CCCC2)c1ccccc1`, the inhibition is -7.3%.

For the molecule `Cc1cc(C)nc(N(C#N)Cc2cccc([N+](=O)[O-])c2)n1`, the inhibition is 15.2%.

As for `CN(C)Cc1c(O)ccc2c(-c3ccccc3)cc(=O)oc12`, the inhibition is 1.4%.

`Fc1ccc2[nH]c3c(NCc4ccccc4)ncnc3c2c1`: the inhibition is 62.7% (active).

Turning to `O=C(COC(=O)c1ccc(Br)cc1)NC1CCCC1`, the inhibition is 10.3%.

For the molecule `O=C(Oc1cccc2cccnc12)c1cccc([N+](=O)[O-])c1`, the inhibition was 11.2%.

In the case of `CC(=O)c1ccc(O)c(CC=C(C)C)c1`, the inhibition is 34.2%.

On to `CCOc1ccccc1/C=C/C(=O)NCC(=O)N1CCC(N(C)C2CCCCC2C)CC1` (stereo unspecified), for which the inhibition was 9.7%.

Turning to `CCCCc1c(C)c(C#N)c2nc3ccccc3n2c1NCCN(C)C`, the inhibition is -20.8%.

On to `Cc1ccc(NC(=O)c2ccc3ccccc3n2)cc1S(=O)(=O)N(C)C`, for which the inhibition is -57.9%.

In the case of `Cc1cc2cc(CNC(=S)Nc3ccc(OC(F)F)cc3)ccc2[nH]1`, the inhibition was 4.6%.

On to `Cc1ccc(-c2nc(-c3ccccn3)no2)cc1Cl`, for which the inhibition is 47.8%.

On to `COc1ccc(/C(O)=C/c2nc3ccccc3n(-c3ccccc3)c2=O)cc1`, for which the inhibition was 24.8%.

For `O=C(CCSc1nc(-c2ccco2)cc(C(F)(F)F)n1)N1CCN(c2ccccc2)CC1`, the inhibition is -17.1%.

Turning to `COc1ccc(N2CCN(CC(=O)NCc3ccccc3)CC2)cc1`, the inhibition is -7.3%.

Source of the values: PubChem BioAssay AID1566 (Sanford-Burnham Center for Chemical Genomics, 2009).
